Screening data (PubChem BioAssay)
Most compounds without a hit are left out; they make up all but 27% or so of the library.
EphB4 antag – EphB4-ephrin-B2 interaction antagonism | P54760 | EphB4 LBD / TNYL-RAW-Alexa532 peptide, fluorescence polarization | inhibition, % at 7 µM | 97,000 compounds, 0.15% hits | AID 720;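 active = inhibition above the screen-wide mean inhibition plus 3 SD, cut at about 15% in these data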
Target sequence (P54760 whole entry, looked up, the tested form may be a part): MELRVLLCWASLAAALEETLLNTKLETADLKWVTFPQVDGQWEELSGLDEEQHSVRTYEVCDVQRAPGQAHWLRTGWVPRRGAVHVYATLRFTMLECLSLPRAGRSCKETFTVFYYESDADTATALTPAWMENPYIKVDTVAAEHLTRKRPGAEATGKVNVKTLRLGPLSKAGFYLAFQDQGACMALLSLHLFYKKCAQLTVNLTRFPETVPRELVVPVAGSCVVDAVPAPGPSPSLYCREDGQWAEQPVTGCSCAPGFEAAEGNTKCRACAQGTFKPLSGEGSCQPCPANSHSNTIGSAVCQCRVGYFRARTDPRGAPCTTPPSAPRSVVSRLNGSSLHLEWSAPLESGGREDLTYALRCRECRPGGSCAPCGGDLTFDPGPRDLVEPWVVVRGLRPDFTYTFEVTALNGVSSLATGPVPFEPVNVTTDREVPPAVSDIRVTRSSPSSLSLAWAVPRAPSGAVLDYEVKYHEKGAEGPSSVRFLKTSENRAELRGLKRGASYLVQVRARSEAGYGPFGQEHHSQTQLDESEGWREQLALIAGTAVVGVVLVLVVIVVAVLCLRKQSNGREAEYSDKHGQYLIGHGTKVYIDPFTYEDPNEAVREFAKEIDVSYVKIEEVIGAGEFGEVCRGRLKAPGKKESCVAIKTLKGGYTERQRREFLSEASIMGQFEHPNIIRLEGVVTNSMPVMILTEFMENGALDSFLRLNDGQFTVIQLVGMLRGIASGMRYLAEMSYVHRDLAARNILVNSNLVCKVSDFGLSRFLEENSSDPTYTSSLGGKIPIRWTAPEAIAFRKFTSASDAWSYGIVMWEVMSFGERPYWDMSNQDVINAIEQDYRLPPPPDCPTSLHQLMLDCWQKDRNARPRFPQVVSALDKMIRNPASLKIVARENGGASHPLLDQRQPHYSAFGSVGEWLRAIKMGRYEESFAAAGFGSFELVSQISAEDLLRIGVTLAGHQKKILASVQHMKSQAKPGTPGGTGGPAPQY
CYP2C19 act – cytochrome P450 2C19 (human) activation; activation factor at 5 µM; 96,000 tested, under 10 active; AID 1025; recombinant CYP2C19, luciferin-H EGE luminescence; hits give high values; 0 = fully inhibited enzyme, 1 = untreated enzyme; P33261;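 active = activation factor of at least 2 at 5 µM in the primary screen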
CYP2C19 inh – inhibitors of human CYP2C19 | CYP2C19 Supersomes, luciferin-H EGE luminescence, 30 min | P33261 | AID 778 | 96,000 compounds, 21% hits | inhibition, % at 5 µM;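 active = CYP2C19 inhibition above a set limit at 5 µM in the primary screen, cut at about 50% in these data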
CYP2C9 act – CYP2C9 (human) activation | P11712 | recombinant CYP2C9, luciferin-H conversion, luminescence; hits give high values; factor 1 = untreated enzyme, 0 = blocked | activation factor at 5 µM | 96,000 compounds, 1.4% hits;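 active = activation factor of 2 or more for CYP2C9 at a 5 µM dose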
CYP2C9 inhib – blocks human cytochrome P450 2C9 | CYP2C9 Supersomes, luciferin-H conversion, luminescence | 96,000 compounds, 20% hits | P11712 | AID 777 | inhibition, % at 5 µM;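 active = blocking of liver enzyme CYP2C9 beyond about 50% at 5 µM, limit read from the data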
A number is an active result.

Results for COc1ccc(OC)c2c1sc(=NC(=O)C(C)(C)C)n2C ?
EphB4 antag: inactive; CYP2C19 act: inactive; CYP2C19 inh: inactive; CYP2C9 act: inactive; CYP2C9 inhib: inactive

Results for CNC(=O)CCCc1nc(-c2ccccc2Cl)no1 ?
EphB4 antag: inactive; CYP2C19 act: inactive; CYP2C19 inh: inactive; CYP2C9 act: inactive; CYP2C9 inhib: inactive

What do the screens show for `C=CCNC(=O)c1onc(CSc2cccc(C)c2)c1C(=O)O`?
EphB4 antag: inactive; CYP2C19 act: inactive; CYP2C19 inh: inactive; CYP2C9 act: inactive; CYP2C9 inhib: 65

What do the screens show for `C=C(C)COc1ccc(-c2n[nH]c(C)c2Oc2ccccc2OC)c(O)c1`?
EphB4 antag: inactive; CYP2C19 act: inactive; CYP2C19 inh: 81; CYP2C9 act: inactive; CYP2C9 inhib: 81

Results for O=C(CSCc1ccccc1)Nc1ccc2c(c1)OCO2 ?
EphB4 antag: inactive

Results for CC1CCN(C(=O)C2CCN(C(=O)c3cc4sccc4n3Cc3ccc(F)cc3)CC2)CC1 ?
EphB4 antag: inactive; CYP2C19 act: inactive; CYP2C19 inh: inactive; CYP2C9 act: inactive; CYP2C9 inhib: 73

What do the screens show for `CN1OC2C(=O)N(c3ccccc3)C(=O)C2C1c1ccc(F)cc1` (stereo unspecified)?
EphB4 antag: inactive; CYP2C19 act: inactive; CYP2C19 inh: inactive; CYP2C9 act: inactive; CYP2C9 inhib: inactive

Results for CCOC(=O)c1nnn(-c2nc(OC)nc(N3CCCCC3)n2)c1-c1ccccc1 ?
EphB4 antag: inactive; CYP2C19 act: inactive; CYP2C19 inh: 80; CYP2C9 act: inactive; CYP2C9 inhib: 56

How did CC12C=CC3(O1)C(C(=O)N(c1cccnc1)C3C(=O)NC1CCCCC1)C2C(=O)Nc1ccccc1 (stereo unspecified) do in these assays?
EphB4 antag: inactive; CYP2C19 act: inactive; CYP2C19 inh: inactive; CYP2C9 act: inactive; CYP2C9 inhib: inactive

How did Cc1ccc(S(=O)(=O)N2CCN(C3CC(=O)N(CCc4ccccc4)C3=O)CC2)cc1C (stereo unspecified) do in these assays?
EphB4 antag: inactive; CYP2C19 act: inactive; CYP2C19 inh: 50.4; CYP2C9 act: inactive; CYP2C9 inhib: inactive

How did CCCOP(=O)(c1ccc(N(C)C)cc1)C(O)c1cccnc1 (stereo unspecified) do in these assays?
EphB4 antag: inactive; CYP2C19 act: inactive; CYP2C19 inh: inactive; CYP2C9 act: inactive; CYP2C9 inhib: inactive

What do the screens show for `CCCCN(CCCC)C(=O)/C=C/c1cccc([N+](=O)[O-])c1`?
EphB4 antag: inactive; CYP2C19 act: inactive; CYP2C19 inh: 72.4; CYP2C9 act: inactive; CYP2C9 inhib: 60.1

What do the screens show for `CCCCCCOc1ccc(C(=O)n2cnc(N)n2)cc1`?
EphB4 antag: inactive; CYP2C19 act: inactive; CYP2C19 inh: inactive; CYP2C9 act: inactive; CYP2C9 inhib: inactive

Results for COc1cc(N/C(=N/S(=O)(=O)c2ccccc2)c2ccccc2)ncn1 ?
EphB4 antag: inactive; CYP2C19 act: inactive; CYP2C19 inh: inactive; CYP2C9 act: inactive; CYP2C9 inhib: inactive

What do the screens show for `O=C(c1ccncc1)N1CCN(C(=O)c2cccs2)CC1`?
EphB4 antag: inactive; CYP2C19 act: inactive; CYP2C19 inh: 71.6; CYP2C9 act: inactive; CYP2C9 inhib: inactive

What do the screens show for `O=C(COC(=O)CC1CC2CCC1C2)NC(=O)NCc1ccco1` (stereo unspecified)?
EphB4 antag: inactive; CYP2C19 act: inactive; CYP2C19 inh: 63; CYP2C9 act: inactive; CYP2C9 inhib: 70

Results for CC(=O)N1CCN=C1SCc1ccccc1 ?
EphB4 antag: inactive; CYP2C19 act: inactive; CYP2C19 inh: inactive; CYP2C9 act: inactive; CYP2C9 inhib: inactive

How did CCOC(=O)CSc1ncc(OC)c(Sc2ccc(Cl)cc2)n1 do in these assays?
EphB4 antag: inactive; CYP2C19 act: inactive; CYP2C19 inh: inactive; CYP2C9 act: inactive; CYP2C9 inhib: 58

What do the screens show for `O=C(Nc1cc(N2CCOCC2)ncn1)c1ccccc1`?
EphB4 antag: inactive; CYP2C19 act: inactive; CYP2C19 inh: inactive; CYP2C9 act: inactive; CYP2C9 inhib: inactive

Results for Cc1nc(C2CC(=O)OC23CCCCC3)cs1 (stereo unspecified) ?
EphB4 antag: inactive; CYP2C19 act: inactive; CYP2C19 inh: 78.0; CYP2C9 act: inactive; CYP2C9 inhib: inactive

Results for COc1cc2[nH]c(=O)n(CCC(=O)NCCC(C)C)c(=O)c2cc1OC ?
EphB4 antag: inactive; CYP2C19 act: inactive; CYP2C19 inh: inactive; CYP2C9 act: inactive; CYP2C9 inhib: inactive

What do the screens show for `CCNc1nc(Cl)nc(N(NC(C)=O)C(C)CC)n1` (stereo unspecified)?
EphB4 antag: inactive; CYP2C19 act: inactive; CYP2C19 inh: inactive; CYP2C9 act: inactive; CYP2C9 inhib: inactive

What do the screens show for `CC1CN(S(=O)(=O)c2cn(C)c(=O)n(C)c2=O)CC(C)O1` (stereo unspecified)?
EphB4 antag: inactive; CYP2C19 act: inactive; CYP2C19 inh: inactive; CYP2C9 act: inactive; CYP2C9 inhib: inactive

Results for CCn1c(COc2cccc(C)c2)nnc1SCC(=O)N1CCCC1 ?
EphB4 antag: inactive; CYP2C19 act: inactive; CYP2C19 inh: inactive; CYP2C9 act: inactive; CYP2C9 inhib: inactive

What do the screens show for `Cc1csc(SCC(=O)Nc2cccc3nsnc23)n1`?
EphB4 antag: inactive; CYP2C19 act: inactive; CYP2C19 inh: 55; CYP2C9 act: inactive; CYP2C9 inhib: 77

What do the screens show for `COCCn1c(=S)[nH]c2cc(C(=O)N3CCC(C(N)=O)(N4CCCCC4)CC3)ccc2c1=O`?
EphB4 antag: inactive; CYP2C19 act: inactive; CYP2C19 inh: inactive; CYP2C9 act: inactive; CYP2C9 inhib: inactive

How did O=C(Nc1ccccc1C(=O)O)c1ccc(Cl)c(S(=O)(=O)N2CCOCC2)c1 do in these assays?
EphB4 antag: inactive; CYP2C19 act: inactive; CYP2C19 inh: inactive; CYP2C9 act: inactive; CYP2C9 inhib: 75

Results for CC1CC(C)CN(c2ncc3c(n2)CC(c2ccc(Cl)cc2)CC3=O)C1 (stereo unspecified) ?
EphB4 antag: inactive; CYP2C19 act: inactive; CYP2C19 inh: inactive; CYP2C9 act: inactive; CYP2C9 inhib: 78

What do the screens show for `CCC1Oc2ccccc2N(Cc2ccccc2C)C1=O` (stereo unspecified)?
EphB4 antag: inactive; CYP2C19 act: inactive; CYP2C19 inh: inactive; CYP2C9 act: inactive; CYP2C9 inhib: inactive

Results for Cc1cc(C)c(C(=O)OCCNC(=O)c2cccnc2)cc1C ?
EphB4 antag: inactive; CYP2C19 act: inactive; CYP2C19 inh: 74; CYP2C9 act: inactive; CYP2C9 inhib: 71

What do the screens show for `COc1ccccc1C(=O)Nc1nnn(C)n1`?
EphB4 antag: inactive; CYP2C19 act: inactive; CYP2C19 inh: inactive; CYP2C9 act: inactive; CYP2C9 inhib: inactive

Results for COc1ccc(CNC(=O)C(C)N(Cc2ccco2)C(=O)c2snc(C(N)=O)c2N)cc1 (stereo unspecified) ?
EphB4 antag: inactive; CYP2C19 act: inactive; CYP2C19 inh: 85; CYP2C9 act: inactive; CYP2C9 inhib: 64

How did COc1ccccc1NS(=O)(=O)c1ccc(NC(C)=O)cc1 do in these assays?
EphB4 antag: inactive; CYP2C19 act: inactive; CYP2C19 inh: 93; CYP2C9 act: inactive; CYP2C9 inhib: inactive

How did O=C(NCc1cccs1)c1cccc(Nc2nc3ccc(Br)cc3[nH]2)c1 do in these assays?
EphB4 antag: inactive; CYP2C19 act: inactive; CYP2C19 inh: inactive; CYP2C9 act: inactive; CYP2C9 inhib: 83

Results for C=CCc1c(O)nc(SCC(=O)c2ccccc2)[nH]c1=O ?
EphB4 antag: inactive; CYP2C19 act: inactive; CYP2C19 inh: inactive; CYP2C9 act: inactive; CYP2C9 inhib: inactive

How did Cc1ccc(C(=O)COC(=O)CSc2cccc3cccnc23)c(C)c1 do in these assays?
EphB4 antag: inactive

How did O=c1c2ccccc2nc2n1CCN2 do in these assays?
EphB4 antag: inactive; CYP2C19 act: inactive; CYP2C19 inh: inactive; CYP2C9 act: inactive; CYP2C9 inhib: inactive
